Experimental findings from PubChem BioAssay AID602468 (The Scripps Research Institute Molecular Screening Center, 2012) are described below.

The source made the active and inactive calls. No rule for the calls is given here.

This test deals with Neuro-2A. The test is described as follows: selectivity across cysteine-reactive proteome – gel-based competitive ABPP, fluorescence, MBM, Neuro-2A, selectivity assay for PME-1 inhibitor project, late-stage follow-up (AID 602468). The following applies: MBM or Neuro-2A, in situ; series mostly up to 0.25 µM.

For the compound `CC[C@@]1(c2ccc(C)cc2)C(=O)N(C(=O)OC(C)C)N1C(=O)OC(C)C`, the result was inactive.
